Experimental data as given in PubChem BioAssay AID1159580 (chemical genetic matrix, 2015).
The whole screen tested about 5,500 compounds, of which about 2,000 (36%) were called active. Not shown: some 18% with an inconclusive outcome. Cut-off read from the data, not from the text of the source: active = normalized growth mostly below about 0.91 (no sharp cut-off); inconclusive = no clear call, values can overlap the other calls; inactive = mostly above about 0.92. This is one part of the list.

Test: chemical genetic growth profiling, strain panel (AID 1159580);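 note: tested at 20 µM; growth read once vehicle control cultures reached saturation at 30 °C; 1 = growth at the plate median or of vehicle wells; lower values mean less growth of the strain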
Conditions: S. cerevisiae deletion strains, growth OD

Measured: normalized growth

COc1ccc(-c2coc3cc(O)ccc3c2=O)c(O)c1O
inactive: locus YBR009C, strain hhf1, hits give low values 0.955 | locus YBR171W, strain sec66, hits give low values 0.984 | locus YCL016C, strain dcc1, hits give low values 0.94 | locus YCL061C, strain MRC1, hits give low values 0.925 | locus YCL069W, strain vba3, hits give low values 0.979 | locus YCR088W, strain abp1, hits give low values 0.971 | locus YDL005C, strain med2, hits give low values 0.979 | locus YDL040C, strain nat1, hits give low values 0.999 | locus YDR001C, strain nth1, hits give low values 0.976 | locus YDR137W, strain rgp1, hits give low values 1.06 | locus YDR159W, strain sac3, hits give low values 1.05 | locus YDR195W, strain ref2 0.992 | locus YDR335W, strain msn5, hits give low values 0.948 | locus YDR392W, strain spt3, hits give low values 0.869 | locus YEL003W, strain gim4, hits give low values 0.977 | locus YEL037C, strain rad23, hits give low values 0.969 | locus YEL061C, strain CIN8 (second series), hits give low values 0.963 | locus YER016W, strain bim1, hits give low values 0.94 | locus YER111C, strain swi4, hits give low values 0.933 | locus YER155C, strain BEM2 (second series), hits give low values 0.944 | locus YGL167C, strain pmr1, hits give low values 0.979 | locus YGL227W, strain vid30, hits give low values 0.989 | locus YGL240W, strain doc1, hits give low values 0.964 | locus YHR013C, strain ard1, hits give low values 0.861 | locus YHR030C, strain SLT2, hits give low values 1.02 | locus YHR079C, strain IRE1, hits give low values 1.02 | locus YJL092W, strain hpr5, hits give low values 0.975 | locus YJL095W, strain BCK1 (second series), hits give low values 0.952 | locus YJL095W, strain BCK1, hits give low values 1.01 | locus YJL115W, strain asf1, hits give low values 0.968 | locus YJL129C, strain trk1, hits give low values 1.03 | locus YJL154C, strain vps35, hits give low values 0.988 | locus YJR066W, strain TOR1, hits give low values 0.927 | locus YKR026C, strain gcn3, hits give low values 0.995 | locus YKR091W, strain srl3, hits give low values 0.991 | locus YLL001W, strain dnm1, hits give low values 0.971 | locus YLL026W, hits give low values 0.98 | locus YLL041C, strain sdh2, hits give low values 0.968 | locus YLR027C, strain aat2, hits give low values 0.93 | locus YLR113W, strain HOG1, hits give low values 1.01 | locus YLR221C, strain rsa3, hits give low values 0.92 | locus YLR258W, strain gsy2, hits give low values 0.947 | locus YLR320W, strain mms22, hits give low values 0.905 | locus YLR370C, strain arc18, hits give low values 0.916 | locus YLR384C, strain iki3, hits give low values 0.998 | locus YML120C, strain ndi1, hits give low values 1 | locus YMR125W, strain sto1, hits give low values 1.01 | locus YMR129W, hits give low values 0.967 | locus YMR205C, strain PFK2, hits give low values 0.971 | locus YMR231W, strain pep5, hits give low values 0.937 | locus YNL071W, strain lat1, hits give low values 0.955 | locus YNL183C, strain NPR1, hits give low values 0.965 | locus YNL248C, strain rpa49, hits give low values 0.939 | locus YNL322C, strain KRE1 (second series), hits give low values 0.974 | locus YNR049C, strain mso1, hits give low values 0.982 | locus YOR001W, strain rrp6, hits give low values 0.988 | locus YOR070C, strain gyp1, hits give low values 0.943 | locus YOR080W, strain dia2, hits give low values 0.986 | locus YOR231W, strain MKK1, hits give low values 1.04 | locus YOR270C, strain vph1, hits give low values 0.96 | locus YOR290C, strain snf2, hits give low values 0.961 | locus YPL078C, strain atp4, hits give low values 0.991 | locus YPL240C, strain hsp82, hits give low values 0.975 | locus YPL256C, strain CLN2, hits give low values 1.02
active: locus YAL021C, strain ccr4, hits give low values 0.817 | locus YAL026C, strain drs2, hits give low values 0.818 | locus YAL030W, strain snc1, hits give low values 0.874 | locus YBL061C, strain skt5, hits give low values 0.825 | locus YBR023C, strain chs3, hits give low values 0.877 | locus YBR231C, strain swc5, hits give low values 0.837 | locus YBR279W, strain paf1, hits give low values 0.893 | locus YCL011C, strain gbp2, hits give low values 0.898 | locus YDR069C, strain doa4, hits give low values 0.762 | locus YDR297W, strain sur2, hits give low values 0.898 | locus YDR334W, strain swr1, hits give low values 0.872 | locus YER015W, strain faa2, hits give low values 0.737 | locus YFR010W, strain ubp6, hits give low values 0.873 | locus YGL173C, strain kem1, hits give low values 0.671 | locus YGL253W, strain hxk2, hits give low values 0.881 | locus YHR027C, strain rpn1, hits give low values 0.669 | locus YHR142W, strain chs7, hits give low values 0.86 | locus YJL164C, strain tpk1, hits give low values 0.863 | locus YJL166W, strain qcr8, hits give low values 0.817 | locus YKL160W, strain elf1, hits give low values 0.902 | locus YLR262C, strain YPT6 (second series), hits give low values 0.743 | locus YLR342W, strain FKS1, hits give low values 0.753 | locus YLR357W, strain rsc2, hits give low values 0.749 | locus YMR058W, strain fet3, hits give low values 0.333 | locus YNL209W, strain ssb2, hits give low values 0.633 | locus YOR083W, strain WHI5, hits give low values 0.866 | locus YOR106W, strain vam3, hits give low values 0.542 | locus YOR265W, strain rbl2, hits give low values 0.918 | locus YPL051W, strain arl3, hits give low values 0.686 | locus YPL106C, strain sse1, hits give low values 0.813
